Measurements published in PubChem BioAssay AID1159580 (chemical genetic matrix, 2015).
Where “and” joins values, the source holds several entries; their conditions need not be identical. Identical values can stand only once. About 2,000 (36%) of roughly 5,500 compounds were called active. Another 18% or so got no clear call; they are omitted. Rule as the data show it: active = normalized growth mostly below about 0.91 (no sharp cut-off); inconclusive = no clear call, values can overlap the other calls; inactive = mostly above about 0.92. This is one part of the list.

Assay: chemical genetic growth profiling, strain panel (AID 1159580);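 also: tested at 20 µM; growth read once vehicle control cultures reached saturation at 30 °C; 1 = growth at the plate median or of vehicle wells; lower values mean less growth of the strain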
Settings: growth OD
[1] = S. cerevisiae deletion strains, locus YDR150W, strain NUM1, stronger effect = lower value
[2] = S. cerevisiae deletion strains, locus YMR307W, strain GAS1, stronger effect = lower value
[3] = S. cerevisiae deletion strains, locus YPL055C, strain LGE1, stronger effect = lower value
[4] = S. cerevisiae deletion strains, locus YBR021W, strain FUR4, stronger effect = lower value
[5] = S. cerevisiae deletion strains, locus YBR229C, strain ROT2, stronger effect = lower value
[6] = S. cerevisiae deletion strains, locus YCL029C, strain bik1, stronger effect = lower value
[7] = S. cerevisiae deletion strains, locus YDL035C, strain GPR1, stronger effect = lower value
[8] = S. cerevisiae deletion strains, locus YDL074C, strain BRE1, stronger effect = lower value
[9] = S. cerevisiae deletion strains, locus YDL101C, strain DUN1, stronger effect = lower value
[10] = S. cerevisiae deletion strains, locus YDL185W, strain tfp1, stronger effect = lower value
[11] = S. cerevisiae deletion strains, locus YDL192W, strain arf1, stronger effect = lower value
[12] = S. cerevisiae deletion strains, locus YDR101C, strain arx1, stronger effect = lower value
[13] = S. cerevisiae deletion strains, locus YDR162C, strain NBP2, stronger effect = lower value
[14] = S. cerevisiae deletion strains, locus YDR318W, strain mcm21, stronger effect = lower value
[15] = S. cerevisiae deletion strains, locus YDR388W, stronger effect = lower value
[16] = S. cerevisiae deletion strains, locus YDR502C, strain sam2, stronger effect = lower value
[17] = S. cerevisiae deletion strains, locus YEL061C, strain CIN8, stronger effect = lower value
[18] = S. cerevisiae deletion strains, locus YER110C, stronger effect = lower value
[19] = S. cerevisiae deletion strains, locus YER155C, strain BEM2, stronger effect = lower value
[20] = S. cerevisiae deletion strains, locus YER167W, strain BCK2, stronger effect = lower value
[21] = S. cerevisiae deletion strains, locus YGL078C, strain dbp3, stronger effect = lower value
[22] = S. cerevisiae deletion strains, locus YGL086W, strain mad1, stronger effect = lower value
[23] = S. cerevisiae deletion strains, locus YGL248W, strain PDE1, stronger effect = lower value
[24] = S. cerevisiae deletion strains, locus YGR135W, strain pre9, stronger effect = lower value
[25] = S. cerevisiae deletion strains, locus YGR252W, strain gcn5, stronger effect = lower value
[26] = S. cerevisiae deletion strains, locus YHR030C, strain SLT2, stronger effect = lower value
[27] = S. cerevisiae deletion strains, locus YHR079C, strain IRE1 (second series), stronger effect = lower value
[28] = S. cerevisiae deletion strains, locus YHR094C, strain hxt1, stronger effect = lower value
[29] = S. cerevisiae deletion strains, locus YHR129C, strain ARP1, stronger effect = lower value
[30] = S. cerevisiae deletion strains, locus YHR200W, strain rpn10, stronger effect = lower value
[31] = S. cerevisiae deletion strains, locus YIL066C, strain RNR3, stronger effect = lower value
[32] = S. cerevisiae deletion strains, locus YIL073C, strain SPO22, stronger effect = lower value
[33] = S. cerevisiae deletion strains, locus YIL125W, strain kgd1, stronger effect = lower value
[34] = S. cerevisiae deletion strains, locus YIR030C, strain dcg1, stronger effect = lower value
[35] = S. cerevisiae deletion strains, locus YJL095W, strain BCK1, stronger effect = lower value
[36] = S. cerevisiae deletion strains, locus YJL134W, strain LCB3, stronger effect = lower value
[37] = S. cerevisiae deletion strains, locus YJL168C, strain set2, stronger effect = lower value
[38] = S. cerevisiae deletion strains, locus YJL187C, strain SWE1 (second series), stronger effect = lower value
[39] = S. cerevisiae deletion strains, locus YJR043C, strain POL32, stronger effect = lower value
[40] = S. cerevisiae deletion strains, locus YKL009W, strain mrt4, stronger effect = lower value
[41] = S. cerevisiae deletion strains, locus YKL068W, stronger effect = lower value
[42] = S. cerevisiae deletion strains, locus YKL085W, strain MDH1 (second series), stronger effect = lower value
[43] = S. cerevisiae deletion strains, locus YKL085W, strain MDH1, stronger effect = lower value
[44] = S. cerevisiae deletion strains, locus YKR001C, strain vps1, stronger effect = lower value
[45] = S. cerevisiae deletion strains, locus YLR039C, strain RIC1, stronger effect = lower value
[46] = S. cerevisiae deletion strains, locus YLR058C, strain SHM2, stronger effect = lower value
[47] = S. cerevisiae deletion strains, locus YLR102C, strain apc9, stronger effect = lower value
[48] = S. cerevisiae deletion strains, locus YLR262C, strain YPT6, stronger effect = lower value
[49] = S. cerevisiae deletion strains, locus YLR268W, strain sec22, stronger effect = lower value
[50] = S. cerevisiae deletion strains, locus YLR330W, strain CHS5, stronger effect = lower value
[51] = S. cerevisiae deletion strains, locus YLR342W, strain FKS1 (second series), stronger effect = lower value
[52] = S. cerevisiae deletion strains, locus YLR371W, strain rom2, stronger effect = lower value
[53] = S. cerevisiae deletion strains, locus YLR418C, strain cdc73, stronger effect = lower value
[54] = S. cerevisiae deletion strains, locus YML016C, strain PPZ1, stronger effect = lower value
[55] = S. cerevisiae deletion strains, locus YML032C, strain rad52, stronger effect = lower value
[56] = S. cerevisiae deletion strains, locus YML124C, strain tub3, stronger effect = lower value
[57] = S. cerevisiae deletion strains, locus YMR078C, strain ctf18, stronger effect = lower value
[58] = S. cerevisiae deletion strains, locus YMR223W, strain ubp8, stronger effect = lower value
[59] = S. cerevisiae deletion strains, locus YNL067W, strain RPL9B, stronger effect = lower value
[60] = S. cerevisiae deletion strains, locus YNL233W, strain BNI4, stronger effect = lower value
[61] = S. cerevisiae deletion strains, locus YNL250W, strain rad50, stronger effect = lower value
[62] = S. cerevisiae deletion strains, locus YNL271C, strain bni1, stronger effect = lower value
[63] = S. cerevisiae deletion strains, locus YNL298W, strain CLA4, stronger effect = lower value
[64] = S. cerevisiae deletion strains, locus YNL307C, strain MCK1, stronger effect = lower value
[65] = S. cerevisiae deletion strains, locus YNR052C, strain pop2, stronger effect = lower value
[66] = S. cerevisiae deletion strains, locus YOL012C, strain htz1
[67] = S. cerevisiae deletion strains, locus YOL147C, strain pex11, stronger effect = lower value
[68] = S. cerevisiae deletion strains, locus YOR061W, strain CKA2, stronger effect = lower value
[69] = S. cerevisiae deletion strains, locus YOR069W, strain VPS5, stronger effect = lower value
[70] = S. cerevisiae deletion strains, locus YOR136W, strain idh2, stronger effect = lower value
[71] = S. cerevisiae deletion strains, locus YOR144C, strain elg1, stronger effect = lower value
[72] = S. cerevisiae deletion strains, locus YOR184W, strain ser1, stronger effect = lower value
[73] = S. cerevisiae deletion strains, locus YOR316C, strain cot1, stronger effect = lower value
[74] = S. cerevisiae deletion strains, locus YPR119W, strain clb2, stronger effect = lower value
[75] = S. cerevisiae deletion strains, locus YPR141C, strain kar3, stronger effect = lower value
[76] = S. cerevisiae deletion strains, locus YPR163C, strain tif3, stronger effect = lower value
[77] = S. cerevisiae deletion strains, locus YPR167C, strain met16, stronger effect = lower value
[78] = S. cerevisiae deletion strains, strain wtn01, stronger effect = lower value

Measured: normalized growth

O=c1cc(O)cc(/C=C/c2ccc(O)c(O)c2)o1
inactive: S. cerevisiae deletion strains, locus YAL013W, strain DEP1, stronger effect = lower value 0.981 | S. cerevisiae deletion strains, locus YAL040C, strain CLN3, stronger effect = lower value 0.986 | S. cerevisiae deletion strains, locus YCL061C, strain MRC1 (second series), stronger effect = lower value 0.988 | [1] 0.978 | S. cerevisiae deletion strains, locus YDR363W, strain ESC2, stronger effect = lower value 0.995 | S. cerevisiae deletion strains, locus YER002W, strain NOP16, stronger effect = lower value 0.999 | S. cerevisiae deletion strains, locus YGR078C, strain PAC10, stronger effect = lower value 0.985 | S. cerevisiae deletion strains, locus YGR229C, strain SMI1, stronger effect = lower value 0.966 | S. cerevisiae deletion strains, locus YJR075W, strain HOC1, stronger effect = lower value 0.988 | S. cerevisiae deletion strains, locus YMR263W, strain SAP30, stronger effect = lower value 1 | [2] 1.01 | S. cerevisiae deletion strains, locus YNL175C, strain NOP13, stronger effect = lower value 0.988 | S. cerevisiae deletion strains, locus YNL197C, strain WHI3, stronger effect = lower value 0.986 | S. cerevisiae deletion strains, locus YNL224C, strain SQS1, stronger effect = lower value 1.02 | S. cerevisiae deletion strains, locus YOR083W, strain WHI5 (second series), stronger effect = lower value 0.975 | [3] 0.978

Oc1cc(O)cc(/C=C/c2ccccc2)c1
inactive: [4] 1.1 | [5] 1 | [6] 0.973 | [7] 1.01 | [8] 0.983 | [9] 0.978 | [10] 0.959 | [11] 0.977 | [12] 1.04 | [1] 0.998 | [13] 0.996 | [14] 0.965 | [15] 0.987 | [16] 0.962 | [17] 1 | [18] 0.977 | [19] 0.995 | [20] 1.01 | [21] 0.953 | [22] 0.995 | [23] 0.957 | [24] 0.921 | [25] 0.88 | [26] 1 | [27] 0.976 | [28] 0.987 | [29] 0.99 | [30] 0.981 | [31] 1.01 | [32] 0.963 | [33] 1.01 | [34] 0.983 | [35] 0.961 | [36] 1.01 | [37] 0.974 | [38] 0.966 | [39] 1.03 | [40] 0.964 | [41] 0.994 | [42] 0.994 | [43] 0.994 | [44] 0.987 | [45] 1.03 | [46] 0.996 | [47] 0.992 | [48] 1.02 | [49] 1.02 | [50] 0.993 | [51] 1.07 | [52] 0.933 | [54] 0.998 | [55] 0.993 | [56] 0.982 | [57] 0.984 | [58] 0.977 | [2] 1 | [59] 0.968 | S. cerevisiae deletion strains, locus YNL128W, strain TEP1, stronger effect = lower value 0.977 | S. cerevisiae deletion strains, locus YNL153C, strain GIM3, stronger effect = lower value 0.96 | [60] 0.981 | [61] 0.935 | [62] 0.984 | [63] 1.02 | [64] 0.991 | [65] 0.977 | S. cerevisiae deletion strains, locus YOL006C, strain TOP1, stronger effect = lower value 1.15 | [66] 1.16 | [67] 0.977 | [68] 1.01 | [69] 0.989 | [70] 0.984 | [71] 0.999 | [72] 1.05 | [73] 0.984 | S. cerevisiae deletion strains, locus YPL241C, strain CIN2, stronger effect = lower value 1 | [74] 0.978 | [75] 0.969 | [76] 0.99 | [77] 0.957 | [78] 1 | S. cerevisiae strains, strain wild type, stronger effect = lower value 1.01
active: [53] 0.797

C/C=C/c1ccc(OC)cc1
inactive: [4] 0.987 | [5] 1.01 | [6] 1.02 | [7] 1.01 | [8] 1.03 | [9] 1.03 | [10] 1.01 | [11] 1.01 | [12] 1.02 | [13] 1.02 | [14] 1 | [15] 1 | [16] 0.998 | [17] 1.01 | [18] 1.02 | [19] 1.01 | [20] 1 | [21] 0.999 | [22] 1.02 | [23] 1.01 | [24] 1 | [25] 1.01 | [26] 1.01 and 0.942 | [27] 1.01 | S. cerevisiae deletion strains, locus YHR079C, strain IRE1, stronger effect = lower value 0.948 | [28] 1.01 | [29] 1.01 | [30] 1.01 | [31] 1.01 | [32] 1.03 | [33] 1.01 | [34] 1.02 | [35] 1.03 and 0.941 | [36] 1.01 | [37] 1.01 | [38] 1.03 | [39] 1.01 | S. cerevisiae deletion strains, locus YJR066W, strain TOR1, stronger effect = lower value 0.902 | [40] 1.02 | [41] 1 | [42] 1.01 | [43] 1.01 | S. cerevisiae deletion strains, locus YKL190W, strain CNB1, stronger effect = lower value 1.01 | [44] 0.998 | [45] 1.03 | [46] 1.01 | [47] 1.01 | S. cerevisiae deletion strains, locus YLR113W, strain HOG1, stronger effect = lower value 0.91 | [48] 1.05 | [49] 1.03 | [50] 1.01 | [51] 0.986 | [52] 1.02 | [53] 0.989 | [54] 1.01 | [55] 0.99 | [56] 1.01 | [57] 1.01 | [58] 1.01 | [2] 0.968 | [59] 1.03 | S. cerevisiae deletion strains, locus YNL183C, strain NPR1, stronger effect = lower value 0.904 | [60] 1.02 | [61] 1.02 | [62] 1 | [63] 0.988 | [64] 1 | [65] 1.01 | [66] 0.756 | [67] 1.01 | [68] 1.01 | [69] 1.01 | [70] 1.01 | [71] 1 | [72] 1.01 | S. cerevisiae deletion strains, locus YOR231W, strain MKK1, stronger effect = lower value 0.953 | [73] 1 | [3] 1.03 | S. cerevisiae deletion strains, locus YPL256C, strain CLN2, stronger effect = lower value 0.927 | [74] 1.01 | [75] 1.01 | [76] 1 | [77] 1.01 | [78] 1.01
